Measured values as given in PubChem BioAssay AID2284135 (EPA ToxCast).
Records with an inconclusive call do not appear. The source made the active and inactive calls. Rule for the calls: active = hit-call score of the fitted dose curve at least 0.9, where 1 is the maximum; inconclusive = response in the unintended direction; inactive = score below 0.9.

biological target: cAMP-dependent protein kinase catalytic subunit alpha (Homo sapiens) (UniProt P17612); experiment: ERF_TW_ENZ_hPRKACA: Eurofins (ERF) Enzymatic Radiometric [10 uM ATP] LeadHunter Assay for human PKA AGC Kinase
Procedure: ERF_TW_ENZ_hPRKACA is a biochemical, single-readout assay that uses extracted gene-proteins in a cell-free assay. Measurements were taken 0.25 hour after chemical dosing in a 96-well plate. See PKA Human AGC Kinase Enzymatic Radiometric Assay [10 uM ATP], Panlabs.ERF_TW_ENZ_hPRKACA is an assay component calculated from the ERF_TW_ENZ_hPRKACA assay. It is designed to measure enzyme activity using a type of enzyme reporter as detected by scintillation counting with radiometry technology.Data from the assay component ERF_TW_ENZ_hPRKACA was analyzed at the assay endpoint, ERF_TW_ENZ_hPRKACA, in the positive analysis fitting direction relative to DMSO as the negative control and baseline of activity. Using a type of enzyme reporter, loss-of-signal activity can be used to understand changes in enzymatic activity as they relate to gene PRKACA. To generalize the intended target to other relatable targets, this assay endpoint is annotated to the kinase intended target family, where the subfamily is serine/threonine kinase.
Human protein kinase PKA expressed in E. coli. is used. Test compound and/or vehicle is preincubated with 23 ng/ml enzyme in modified MOPS buffer pH 7.2 at 37C for 15 minutes. The reaction is initiated by addition of 0.5 uM PKA substrate peptide, 10 uM ATP and 0.25 uCi [gamma32P]ATP for another 15 minute incubation period and terminated by further addition of 3 % H3PO4. An aliquot is removed to a 96 well multiscreen, washed with H3PO4 solution, dried and counted to determine the amount of 32P- PKA substrate peptide formed. Compounds are screened at 10 uM.Test Sample Requirements: Minimum for 1) Screen: 25 ul of 10 mM stock -OR- 1 mg (pre-weighed). 2) Dose Response: 60 ul of 10 mM stock -OR- 1 mg (pre-weighed).

AC50, active:
COc1cc(CCC(=O)CC(=O)CCc2ccc(O)c(OC)c2)ccc1O 3.01 µM, COc1cc(/C=C/C(=O)CC(=O)/C=C/c2ccc(O)c(OC)c2)ccc1O 2.97 µM, O=C(/C=C/c1ccc(O)cc1)CC(=O)/C=C/c1ccc(O)cc1 2.19 µM
